PME-1 primary: blocks human protein phosphatase methylesterase 1 | Q9Y570 | 320,000 tested, 0.53% active | inhibition, % at 5.9 µM | recombinant PME-1, FP-Rh probe fluorescence polarization;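 active = inhibition above the campaign mean of all compounds plus 3 SD, cut at about 26% in these data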;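 also: competitive labeling of PME-1 active site by serine hydrolase directed probe; 0% = PME-1 with DMSO and 100% = wells lacking PME-1 enzyme; inhibitors block probe labeling so polarization falls and inhibition rises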
LYPLA1 counter: blocks human lysophospholipase 1, a PME1 counter-screen; O75608; inhibition, % at 5.9 µM; 320,000 tested, 0.16% active; recombinant LYPLA1, FP-Rh probe fluorescence polarization;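 active = inhibition above the mean of all tested compounds plus 3 SD, set per campaign, cut at about 14% in these data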;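 also: inhibitors block serine hydrolase probe labeling of LYPLA1 so polarization falls; 0% = enzyme with DMSO and 100% = wells lacking LYPLA1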
Target sequence (O75608 whole entry, looked up): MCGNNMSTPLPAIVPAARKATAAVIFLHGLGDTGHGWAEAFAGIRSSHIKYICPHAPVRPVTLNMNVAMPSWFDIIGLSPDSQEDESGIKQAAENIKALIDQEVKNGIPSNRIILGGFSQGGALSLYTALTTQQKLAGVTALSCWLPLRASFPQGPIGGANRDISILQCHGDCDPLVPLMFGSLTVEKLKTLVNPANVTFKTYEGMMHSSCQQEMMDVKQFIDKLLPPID
Fam108B counter: counter-screen for RBBP9 inhibitors: inhibitors of mouse Fam108B; recombinant Fam108B, FP-Rh probe fluorescence polarization; inhibition, % at 9.51 µM; 300,000 tested, 0.33% active;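 active = inhibition above the screen mean inhibition plus 3 SD, computed separately per campaign, cut at about 18% in these data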;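 also: inhibitors lower polarization as less probe binds the enzyme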
LYPLA2 inh: counter-screen for PME1 inhibitors: inhibitors of human LYPLA2. O95372. recombinant LYPLA2, FP-Rh probe fluorescence polarization. inhibition, % at 5.9 µM. 320,000 tested, 0.38% active;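 active = inhibition above the screen-wide mean plus 3 SD, limit set per campaign, cut at about 26% in these data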;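 also: 0% = LYPLA2 with DMSO and 100% = wells lacking LYPLA2 enzyme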
Target sequence (O95372 whole entry, looked up): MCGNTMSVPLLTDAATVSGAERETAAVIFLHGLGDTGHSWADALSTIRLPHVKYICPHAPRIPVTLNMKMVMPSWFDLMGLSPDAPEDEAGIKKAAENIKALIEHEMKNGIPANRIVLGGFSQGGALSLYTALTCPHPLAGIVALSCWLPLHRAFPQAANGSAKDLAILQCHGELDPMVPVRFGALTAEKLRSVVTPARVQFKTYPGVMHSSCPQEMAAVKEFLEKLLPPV
PREPL inhibitor: human PREPL enzyme inhibition. recombinant PREPL, fluorescence polarization activity-based probe. inhibition, % at 5.96 µM. 320,000 tested, 0.68% active. Q4J6C6;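 also: 0% = enzyme with DMSO and 100% = wells lacking enzyme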
Fam108b inh conf: confirmation of mouse Fam108b serine hydrolase inhibitors; shares compounds with Fam108B counter; recombinant Fam108b, FP-Rh probe fluorescence polarization; inhibition, % at 9.51 µM; 930 tested, 44% active;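 active = inhibition above a limit from the primary screen, the mean over all compounds plus 3 SD, cut at about 19% in these data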;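 also: 0% = median of active Fam108b wells and 100% = catalytically dead S170A mutant; inhibitors free the probe so polarization falls as inhibition rises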
Fam108b inh: mouse ABHD17B inhibition; inhibition, % at 20 µM; shares compounds with Fam108B counter; AID 588649; 260 tested, 44% active; recombinant Fam108b, gel-based ABPP, fluorophosphonate probe; in the data active = inhibition above about 40%
LYPLA1 conf: counter-screen for PME1 inhibitors: confirmation of human LYPLA1 inhibitors; shares compounds with LYPLA1 counter; 480 tested, 69% active; recombinant LYPLA1, FP-Rh probe fluorescence polarization; inhibition, % at 5.9 µM;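 active = mean inhibition across replicates above the hit cutoff set in the primary screen, cut at about 15% in these data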;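 also: loss of FP-Rh probe labeling of LYPLA1 seen as lower polarization; 0% = LYPLA1 with DMSO and 100% = wells lacking LYPLA1 enzyme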
LYPLA2 conf: counter-screen for PME1 inhibitors: confirmation of human LYPLA2 inhibitors; shares compounds with LYPLA2 inh; recombinant LYPLA2, FP-Rh probe fluorescence polarization; inhibition, % at 5.9 µM; 1,100 tested, 72% active; AID 2232;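 active = mean inhibition across replicates above the hit cutoff set in the primary screen, cut at about 26% in these data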;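 also: blocked labeling of the enzyme by serine hydrolase FP-Rh probe lowers polarization; 0% = enzyme with DMSO and 100% = wells lacking LYPLA2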
PREPL confirm: human PREPL inhibition, confirmation | shares compounds with PREPL inhibitor | inhibition, % at 5.96 µM | 2,000 tested, 67% active | recombinant PREPL, fluorescence polarization activity probe;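 also: 0% = protein with DMSO and 100% = wells lacking protein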
Numbers without * were called inactive; nt = no result shown. This is a sample that favours compounds with a hit; in the whole collection about 1.3% have one here. Rule as the data show it, unless noted: active = inhibition above about 43%; inactive = the rest.

SMILES | PME-1 primary | LYPLA1 counter | Fam108B counter | LYPLA2 inh | PREPL inhibitor | Fam108b inh conf | Fam108b inh | LYPLA1 conf | LYPLA2 conf | others
COc1cc(Br)c(C(=O)c2nccc3cc(OC)c(OC)cc23)cc1OC | 22 | 44* | 63* | 57* | 26 | 62* | 0 | 16* | 85*
O=C(COC(=O)c1ccc(CO)cc1)NCc1cccs1 | -1 | -5 | 3 | -7 | 17 | nt | nt | nt | nt
O=S(=O)(c1cccs1)N1CN(Cc2ccco2)c2nc3ccccc3nc21 | 34* | 30* | 28* | 38* | 36 | 9 | nt | 2 | 8
Nc1ccc(N2CCCCC2)c2nonc12 | 34* | 79* | 67* | 90* | 12 | -4 | nt | 4 | 0
CC(C)(C)OC(=O)N[C@@H](Cc1c[nH]c2ccccc12)c1nnc(SCC(N)=O)o1 | 1 | 3 | -2 | 9 | 18 | nt | nt | nt | nt
O=C(CCNC(=O)c1ccc(Cl)cc1)Nc1ccc(S(=O)(=O)N2CCOCC2)cc1 | -1 | 0 | nt | 1 | -5 | nt | nt | nt | nt
COC(=O)c1ccc(COc2ncnc3c(Cl)cc(Cl)cc23)o1 | -5 | -3 | -1 | 3 | -17 | nt | nt | nt | nt
O=C(O)c1cccc(-c2ccc(/C=N/Nc3ccc([N+](=O)[O-])cc3)o2)c1 | 33* | 10 | 23* | 31* | 21 | 20* | nt | nt | 27*
CC12CC3CC(C)(C1)CC(C(=O)NCc1cccnc1)(C3)C2 | 0 | -1 | -4 | 1 | -16 | nt | nt | nt | nt
COc1ccc(C2CCCN2C(=S)Nc2ccccc2C)cc1OC (stereo not drawn) | 4 | 0 | -6 | -2 | 29 | nt | nt | nt | nt
O=C1C=C(N2CCOCC2)c2ccccc2C1=O | 28* | 43* | 58* | 68* | 16 | 66* | 20 | 50* | 79*
CCn1c2ccccc2c2cc(/C=N/NC(=O)c3ccc(O)cc3)ccc21 | -10 | -26 | -9 | -39 | 24 | nt | nt | nt | nt
NS(=O)(=O)c1ccc(-c2ccc(/C=N/Nc3ccc(C(=O)O)cc3)o2)cc1 | -12 | -3 | 5 | -8 | 19 | nt | nt | nt | nt
Cc1ccc(S(=O)(=O)/N=C(\CN2CCCCC2)N2CCOCC2)cc1 | -3 | 2 | -4 | -1 | 2 | nt | nt | nt | nt
NC(=O)C1CCN(C2=C(Cl)C(=O)c3ccccc3C2=O)CC1 | 22 | 7 | 51* | 42* | 8 | 59* | 0 | nt | 36*
Nc1c(N2CCCC2)cc(Cl)c2nonc12 | 31* | 72* | 54* | 72* | 34 | 42* | 0 | 0 | -1
Cc1ccc(S(=O)(=O)N2CC(C)C(=O)CC2C)cc1 (stereo not drawn) | 6 | -5 | 6 | -2 | 3 | nt | nt | nt | nt
Cc1ccc(S(=O)(=O)/N=C2/C=C(Sc3ncn[nH]3)C(=O)c3ccccc32)cc1 | 46* | 6 | 80* | 47* | 6 | 65* | nt | nt | 57*
O=C1C(SCCO)=C(SCCO)C(=O)c2ccccc21 | 31* | 3 | 51* | 31* | 30 | 66* | 90* | nt | 55*
Nc1ccc(N2CCCCC2)cc1N1CCCCC1 | 6 | 1 | 1 | -2 | 38 | nt | nt | nt | nt
CC(C)n1nnnc1SCC(=O)N(C)C1CCS(=O)(=O)C1 (stereo not drawn) | nt | nt | nt | nt | 10 | nt | nt | nt | nt
O=C(O)c1ccc(N2Cc3ccccc3C2)cc1O | -6 | 0 | 4 | -1 | 9 | nt | nt | nt | nt
CCOC(=O)C1CCN(C(=O)Nc2ccc3nc(-c4ccco4)c(-c4ccco4)nc3c2)CC1 | 11 | -12 | 34* | 9 | 60* | 40* | 0 | nt | nt | PREPL confirm=64*
O=C(COC(=O)c1ccc(O)cc1)Nc1cc(S(=O)(=O)N2CCOCC2)ccc1Cl | 16 | 1 | nt | 1 | 8 | nt | nt | nt | nt
CCCCn1c(NC(=O)c2ccccc2Cl)c(C#N)c2nc3ccccc3nc21 | 27* | 45* | 38* | 58* | 38 | 54* | 10 | 62* | 0
SMILES | PME-1 primary | LYPLA1 counter | Fam108B counter | LYPLA2 inh | PREPL inhibitor | Fam108b inh conf | Fam108b inh | LYPLA1 conf | LYPLA2 conf | others
O=C(CN1C(=O)NC2(CCCCC2)C1=O)Nc1cccc(S(=O)(=O)N2CCOCC2)c1 | 9 | 3 | 5 | 7 | 21 | nt | nt | nt | nt
CC(=O)Nc1ccc(NC(=O)C2CC(=O)N(c3ccccc3Cl)C2)cc1 (stereo not drawn) | 2 | 0 | 2 | 2 | 16 | nt | nt | nt | nt
Cn1nc(-c2ccccn2)nc2c(=O)n(C)c(=O)nc1-2 | 36* | 92* | 62* | 90* | 59* | 86* | 0 | 89* | 92* | PREPL confirm=52*
CCOc1ccccc1NC(=O)COC(=O)/C=C/c1cccs1 | nt | nt | nt | nt | 9 | nt | nt | nt | nt
CCCN1C=CC(=C/C=C(\C#N)C(=O)OCC)C=C1 | -6 | 0 | 5 | -3 | -1 | nt | nt | nt | nt
Oc1ccccc1-c1nc2c3ccccc3c3ccccc3c2[nH]1 | 38* | 6 | 44* | 36* | 18 | 53* | 90* | nt | 14
COC1=CC(=O)C(O)=C(CCCCCCC/C=C/CCCCCCCC2=C(O)C(=O)C=C(OC)C2=O)C1=O | 22 | 56* | 47* | 51* | 15 | 52* | nt | 72* | 36*
COc1cccc(/C=N/Nc2ccc([N+](=O)[O-])cn2)c1O | 75* | -3 | 51* | 0 | 56* | 5 | nt | nt | nt | PREPL confirm=18
O=C1C(Cl)=C(N2CCC(C(=O)O)CC2)C(=O)c2ccccc21 | 17 | 2 | 29* | 40* | 17 | 52* | 60* | nt | 37*
Oc1ccc(N=Nc2ccccc2-c2nn[nH]n2)c(O)c1 | 22 | 1 | 40* | 9 | 51* | 41* | 0 | nt | nt | PREPL confirm=53*
COC(=O)CCC(=O)OC1(C)C(=O)C2=CN(Cc3ccc(OC)cc3)C(c3ccc(OC)cc3)=CC2=C(Br)C1=O (stereo not drawn) | 3 | -3 | 2 | -2 | 22 | nt | nt | nt | nt
O=C(COc1ncnc2cc(Cl)ccc12)c1ccccc1 | -3 | 0 | -2 | 2 | 10 | nt | nt | nt | nt
COc1cccc2c1C(=O)c1c(O)c3c(c(O)c1C2=O)C[C@@](O)(C(=O)CO)C[C@@H]3O[C@H]1C[C@H](N)[C@H](O)[C@H](C)O1 | 48* | 59* | 32* | 43* | 24 | 34* | 65* | 52* | 27*
O=C(N/N=C/c1ccc([N+](=O)[O-])cc1)c1ccccc1OCc1ccccc1 | 9 | 3 | -7 | 4 | 10 | nt | nt | nt | nt
CCCCCCCCOc1ccc(C2OC34CCCCC3C(C#N)(C#N)C2(C#N)C(=N)O4)cc1 (stereo not drawn) | 20 | 17* | 19* | 26* | 15 | -5 | nt | 14* | 8
Cc1cc(N)ccc1-n1c(C)ccc1C | 90* | 56* | 42* | 85* | 59* | 4 | nt | 4 | 4 | PREPL confirm=11
